Data: PubChem BioAssay
Calls of active or inactive are those of the source.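 How the source made its calls: active means fluorescence ratio normalized to control raised more than 50% in primary screen plus both repeat runs; inactive means the rest.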

Test system: TRPC4 beta (transient receptor potential cation channel C4), mouse
Test: activators of mouse TRPC4 channel, confirmation, cell-based, Fluo4 calcium, HEK293 TRPC4beta/mu-opioid, duplicates, 10 µM (AID 2426)
Details: Fluo4 calcium fluorescence, at 10 µM

outcome, inactive:
Cc1cc(/C=C2/C(=N)N3C(=NC2=O)SN=C3S(C)(=O)=O)c(C)n1-c1ccccc1F
Cc1ccc(O)c(CNc2nc3ccccc3[nH]2)c1
CC(Oc1ccc(Cl)cc1Cl)c1nc(-c2ccccn2)no1 (centres undefined)
Fc1ccccc1COc1ccccc1CNCc1ccncc1
CC12CC3(C)CC(C)(C1)CC(NC(=O)N1CCCC1)(C2)C3
Clc1cccc(COn2c(-c3ccc(Cl)cc3Cl)nc3ncccc32)c1
CC1CCN(CCCOc2ccc(OCc3ccccc3)cc2)CC1
CCN(CC)C(=O)C1CCCN(Cc2cccc(Oc3ccccc3)c2)C1 (centres undefined)
O=C(O)c1ccc(NC(=S)NC(=O)c2ccc(-c3ccccc3)cc2)cc1
Cc1ccc(C)c2[nH]c(=O)c(CN(Cc3nnnn3C3CCCCC3)CC3CCCO3)cc12 (centres undefined)
CC(C)CN(CC(C)C)c1nc(N)c(C#N)c(CC#N)c1C#N
CC(C)Oc1cccc(C(=O)C2CCCN(Cc3cnn(C(C)C)c3)C2)c1 (centres undefined)
Cc1ccc(O)c(Sc2cc(C)ccc2O)c1
Cc1cccc(Cn2c(C(C)(C)C)cc3cccnc32)c1
Cc1cc(N2CCC(C)CC2)nc2cccc(O)c12
CSCCNCc1cn(-c2ccc(F)cc2F)nc1-c1ccccc1C
CC(/C=C1\SC(=S)N(C(C(=O)O)C(C)C)C1=O)=C\c1ccccc1 (centres undefined)
CCN(CC)CCn1c2ccccc2c2cnc(N)c(C#N)c21
CCOC(=O)C1CCN(CC(O)COc2ccc(C(C)(C)C)cc2)CC1 (centres undefined)
